Our source for the growth values is PubChem BioAssay (NCI).

Compounds without any hit were thinned out: in the full panel of roughly 83,000, 20% have a hit.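 Percent growth is the endpoint: 0 to 100 indicates growth inhibition (40 means 60% inhibition), 0 means no net growth, and negative values indicate cell death.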 A number with no mark means an inactive call. Active and inactive are the calls of the source. How the source made its calls: active means growth percent below 10; inactive means the rest.

Holding throughout (experiment): NCI-60 one-dose screen, 48 h (100 = growth as untreated, 0 = no growth, -100 = all killed)
One assay concerns NCI-H23 lung. To be noted: 10 µM unless noted.
The subject of the next assay is HOP-62 NSCLC. To be noted: 10 µM unless noted.
The test system of a further assay is NCI-H460 lung. To be noted: 10 µM unless noted.
Another assay relates to HOP-92 NSCLC. To be noted: 10 µM unless noted.
The test system of a further assay is NCI-H522 lung. As to conditions: 10 µM.
The subject of the next assay is A549/ATCC NSCLC. To be noted: 10 µM unless noted.
Another assay concerns 786-0 renal. As to conditions: 10 µM unless noted.
The subject of a further assay is NCI-H322M lung. To be noted: 10 µM unless noted.
The test system of the next assay is COLO 205 colon. As to conditions: 10 µM unless noted.

In the case of `COc1ccc(/C=C2\SC(=O)N(CN3CCN(c4cc5c(cc4F)c(=O)c(C(=O)O)cn5C4CC4)CC3)C2=O)cc1`, the growth in the assay with NCI-H23 lung was 96.9%; in the assay with HOP-62 NSCLC it was 109%; in the assay on NCI-H460 lung, 104%; in the assay with HOP-92 NSCLC, 101%; with NCI-H522 lung it was 94.2%; with A549/ATCC NSCLC it was 99.4%. Besides, in the assay on 786-0 renal, the growth is 93.1%.
Consider `O=C1c2ccccc2-c2cn(Cc3ccccc3)c3cccc(c23)C1c1cccnc1` (centres undefined), for which the growth in the assay with NCI-H23 lung is 45.5%; in the assay with NCI-H322M lung, 54%; with NCI-H460 lung, 23.2%; with HOP-92 NSCLC, 76.8%; in the assay on NCI-H522 lung, -12.4% (active); in the assay with A549/ATCC NSCLC, 42.2%. For the same compound, the growth in the assay on 786-0 renal is 52.2%.
Take `COc1cc(/C=C/C(=O)C(=Cc2ccc(F)c(F)c2)C(=O)/C=C/c2ccc(O)c(OC)c2)ccc1O`: the growth was -24.6% (active) in the assay with NCI-H23 lung; 59.4% with NCI-H322M lung; 1.97% (active) in the assay on NCI-H460 lung; 44.2% in the assay on A549/ATCC NSCLC; 40.8% in the assay on 786-0 renal; 58.1% in the assay with COLO 205 colon.
On to `Clc1ccc2c(c1)C[C@H]1C[C@@H](c3cccs3)N2O1`, for which the growth with NCI-H23 lung is 106%; in the assay on NCI-H322M lung it was 99.7%; with NCI-H460 lung, 104%; in the assay on HOP-92 NSCLC it was 69.8%; with NCI-H522 lung, 102%; with A549/ATCC NSCLC it was 98.2%. Further, the growth in the assay on 786-0 renal is 108%; with COLO 205 colon, 112%.
On to `FC(F)(F)Oc1ccc2c(c1)C[C@H]1C[C@@H](c3ccoc3)N2O1`, for which the growth was 96.5% in the assay on NCI-H23 lung; 117% with NCI-H322M lung; 114% in the assay on NCI-H460 lung; 82.8% in the assay on HOP-92 NSCLC; 99.6% with NCI-H522 lung; 92.1% in the assay with A549/ATCC NSCLC. For the same compound, the growth in the assay with 786-0 renal is 105%; in the assay on COLO 205 colon, 110%.
Consider `COc1ccc(-c2c(-c3cc4c(c(OC)c3OC)OCO4)noc2N)cc1`, for which the growth is 42.5% with NCI-H23 lung; 54.2% in the assay on NCI-H322M lung; 13.2% in the assay on NCI-H460 lung; 15.3% in the assay with HOP-92 NSCLC; 24.1% in the assay on A549/ATCC NSCLC; 38.4% in the assay with 786-0 renal. Further, in the assay on COLO 205 colon, the growth was -2.51% (active).
For the compound `CCCCC(O)Cn1ncc(C(=O)OCC)c1NC(=O)NCc1ccccc1C(F)(F)F` (centres undefined), the growth in the assay on NCI-H23 lung was 98.1%; in the assay with NCI-H322M lung, 105%; in the assay with NCI-H460 lung, 103%; in the assay with HOP-92 NSCLC, 84.7%; with A549/ATCC NSCLC, 89.1%; with 786-0 renal it was 93.2%.
Turning to `CN([N-]C(=O)CC(=O)[N-]N(C)C(=S)c1ccccc1)C(=S)c1ccccc1.[Cu+2]`, the growth in the assay with NCI-H23 lung is -73.8% (active); in the assay with NCI-H322M lung it was -95.8% (active); in the assay on NCI-H460 lung, -35.4% (active); with NCI-H522 lung it was -93.4% (active); in the assay with A549/ATCC NSCLC, -54.9% (active); with 786-0 renal, -72% (active). Moreover, the growth in the assay on COLO 205 colon was -83.4% (active).
In the case of `Oc1ccccc1/C=N/Nc1nc2ccccc2s1`, the growth was 59.4% with NCI-H23 lung; 63.1% in the assay with NCI-H322M lung; 15.7% with NCI-H460 lung; 44.5% in the assay on HOP-92 NSCLC; 45% in the assay on A549/ATCC NSCLC; 73.4% with 786-0 renal. The growth with COLO 205 colon was 38%.
Regarding `COC(=O)c1c2c(c(C)[n+]([O-])c1C)C(=O)C=C(NCc1ccc(F)c(Cl)c1)C2=O`, the growth in the assay on NCI-H23 lung was -65.9% (active); in the assay on NCI-H322M lung, -38.9% (active); in the assay on NCI-H460 lung it was -38.7% (active); in the assay on A549/ATCC NSCLC, -47.4% (active); with 786-0 renal it was 3.92% (active).
`Cc1cc(=O)[nH]n1-c1cc(Cl)ccc1N`: the growth in the assay with NCI-H23 lung was 107%; in the assay with NCI-H322M lung, 112%; in the assay with NCI-H460 lung it was 113%; in the assay with A549/ATCC NSCLC, 105%; with 786-0 renal, 104%; in the assay on COLO 205 colon, 103%.
`O=C(CCc1nnc2sc(-c3ccccc3)nn12)c1nc2ccccc2[nH]1`: the growth in the assay with NCI-H23 lung was 79.7%; in the assay with HOP-62 NSCLC, 100%; in the assay on NCI-H460 lung it was 99.8%; with HOP-92 NSCLC, 49.1%; in the assay with NCI-H522 lung, 91.2%; with A549/ATCC NSCLC, 99.3%. Also, the growth is 103% with 786-0 renal and 114% in the assay with COLO 205 colon.
Regarding `CCOc1ccc(-c2cnnn2-c2nonc2-n2cccc2)cc1`, the growth in the assay on NCI-H23 lung is 17.3%; with HOP-62 NSCLC it was 31.6%; with NCI-H460 lung, 10.2%; in the assay on HOP-92 NSCLC, 25.4%; with NCI-H522 lung, -55.9% (active); in the assay with A549/ATCC NSCLC, 17.2%. Further, the growth in the assay with 786-0 renal is 37.3%; with COLO 205 colon it was -75.2% (active).
As for `c1ccc(-c2n(Cc3ccc4ccccc4c3)c3ccccc3[n+]2Cc2ccc3ccccc3c2)cc1`, the growth in the assay on NCI-H23 lung was -20.9% (active); in the assay with NCI-H322M lung, 3.63% (active); with NCI-H460 lung, -82.1% (active); with HOP-92 NSCLC, -40.4% (active); with A549/ATCC NSCLC, 5.14% (active); in the assay on 786-0 renal it was -94.8% (active). Further, in the assay with COLO 205 colon, the growth is -70.7% (active).
Consider `COc1cc2cc(Oc3ccc(NC(=O)Nc4cccc(C(F)(F)F)c4)cc3)c(C)nc2cc1OCCN1CCCCC1`, for which the growth in the assay on NCI-H23 lung was -75.4% (active); in the assay with NCI-H322M lung, -14.5% (active); with NCI-H460 lung it was -84.2% (active); with HOP-92 NSCLC, 23.4%; in the assay with A549/ATCC NSCLC, -56.2% (active); with 786-0 renal, -83.7% (active). Also, in the assay with COLO 205 colon, the growth is -74.9% (active).
Regarding `Cc1ccc2nc(NC(=O)CSC(=S)N3CCN(C)CC3)sc2c1`, the growth is 92.4% in the assay on NCI-H23 lung; 106% in the assay on NCI-H322M lung; 106% with NCI-H460 lung; 95.3% in the assay with A549/ATCC NSCLC; 108% with 786-0 renal; 105% in the assay with COLO 205 colon.
With `COC(=O)c1c2c(c(C)[n+]([O-])c1C)C(=O)C=C(NCc1cccc(OC)c1)C2=O`, the growth in the assay with NCI-H23 lung was -69.2% (active); with HOP-62 NSCLC it was -15.1% (active); in the assay on NCI-H460 lung it was -41.6% (active); in the assay with HOP-92 NSCLC it was -43.6% (active); in the assay with NCI-H522 lung, -54.7% (active); in the assay on A549/ATCC NSCLC, -52.1% (active). Besides, in the assay on 786-0 renal, the growth is -3.41% (active).
For `COc1ccc(OC)c(/C=C2\Oc3cc(O)ccc3C2=O)c1`, the growth in the assay with NCI-H23 lung was 96.1%; in the assay with NCI-H322M lung, 92.6%; with NCI-H460 lung, 91.6%; with HOP-92 NSCLC, 98.2%; with NCI-H522 lung, 77.6%; with A549/ATCC NSCLC, 98.8%. Further, the growth with 786-0 renal was 89.5%.
